# Screens (PubChem BioAssay)
# In the library only some 19% were active in any assay of this set; here they are far more common.
# DT40 TDP1 CPT = growth inhibition of DT40 Tdp1-/-;hTDP1 cells with camptothecin (screen for TDP1 inhibitors); chicken DT40 Tdp1-/-;hTDP1 cells + 20 nM CPT, ATP luminescence, 48 h; 420,000 compounds, 12% hits; Potency, µM (titrated, usually from 46.2 µM), hits mostly inhibitors; AID 686979; also: nearly all actives have a fitted effect of over 55% in size
#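 Cell growth measured by CellTiter-Glo luminescence after a minimum 48 h, 37 C compound exposure with 20 nM CPT in Tdp1-knockout DT40 cells stably expressing hTDP1, seeded 400/well; qHTS titration format.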
# TGFb inhibitor = TGF-b pathway inhibition | Potency, µM (highest dose often 46.1 µM), actives largely listed as inhibitors | HepG2 CAGA-GFP TGF-b/SMAD3 reporter, GFP fluorescence, 18 h; TGF-beta stimulated, 500 pg/mL final | 410,000 compounds, 1.2% hits; also: nearly all actives have a fitted effect of over 65% in size
#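 TGF-beta reporter screen: HEPG2 CAGA-GFP, 1% FBS, 500 pg/mL TGF-beta final, 18 h; per-cell GFP summed per well; curves fitted and categorized by class.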
# TDP1 block = blocks human tyrosyl-DNA phosphodiesterase 1 | Q9NUW8 | recombinant TDP1, AlphaScreen DNA substrate cleavage | Potency, µM (top dose mostly 130 µM), usual class: inhibitors | 350,000 compounds, 0.28% hits; also: nearly all actives have a fitted effect of over 40% in size
# Target sequence (Q9NUW8 whole entry, looked up): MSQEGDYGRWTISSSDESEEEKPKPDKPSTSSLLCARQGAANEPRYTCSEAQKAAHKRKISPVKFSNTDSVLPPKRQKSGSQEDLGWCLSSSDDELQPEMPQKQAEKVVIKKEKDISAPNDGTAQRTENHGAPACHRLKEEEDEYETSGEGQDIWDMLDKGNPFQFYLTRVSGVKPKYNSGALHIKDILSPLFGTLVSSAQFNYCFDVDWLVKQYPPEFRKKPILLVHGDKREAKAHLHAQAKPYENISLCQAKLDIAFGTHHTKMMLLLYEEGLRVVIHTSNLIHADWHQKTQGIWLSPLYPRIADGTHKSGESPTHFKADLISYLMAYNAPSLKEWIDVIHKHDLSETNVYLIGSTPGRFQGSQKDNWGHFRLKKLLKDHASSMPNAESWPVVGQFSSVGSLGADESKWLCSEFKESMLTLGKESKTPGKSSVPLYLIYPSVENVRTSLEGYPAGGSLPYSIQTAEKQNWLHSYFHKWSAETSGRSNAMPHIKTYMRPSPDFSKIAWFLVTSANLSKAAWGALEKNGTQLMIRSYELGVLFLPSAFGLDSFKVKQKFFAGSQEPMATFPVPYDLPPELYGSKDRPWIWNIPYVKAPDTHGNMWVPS
#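 E. coli-derived human Tdp1, 1 nM final. Cpd preinc 15 min RT; substrate 15 nM final, 5 min RT; AS bead mix 10 ug/ml final, 10 min RT. Signal loss = tyrosine-FITC cleavage. No-enzyme wells = max signal.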
# DT40 TDP1 no CPT = qHTS for Inhibitors of human tyrosyl-DNA phosphodiesterase 1 (TDP1): qHTS in cells in absence of CPT; 420,000 compounds, 15% hits; DT40 Tdp1-/- hTDP1 cells, no CPT, ATP luminescence, 48 h; AID 686978, 2013; Potency, µM (doses to about 46.2 µM), hits mostly inhibitors; also: nearly all actives have a fitted effect of over 55% in size
#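 Growth kinetics read by CellTiter-Glo luminescence after ≥48 hr at 37 °C. Cells: DT40 Tdp1-/- stably carrying human TDP1, 400 per well, compound exposure in the absence of CPT (DMSO vehicle).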
# IL1B secr inh = blocks inflammasome-driven IL-1 beta release. THP-1 LPS/ATP IL-1B secretion, AlphaLISA, 16 h; hits give low values. activity change, % at 57.5 µM. 360,000 compounds, 4.7% hits; in the data active = activity change below about -50%; inconclusive = mostly about -30% to -49%
#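 THP-1 cells pretreated 1 hr with compounds (up to 57.5 uM final), then stimulated with LPS (250 ng/mL final) plus ATP (1.25 mM final); secreted IL-1B measured by AlphaLISA after 16 hr, decreased signal indicating inhibition.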
# HepG2 tox = counter-screen for TGF-b inhibitors: cytotoxicity in HepG2 cells; 410,000 compounds, 0.76% hits; AID 588856; HepG2 CAGA-GFP viability, ATP luminescence, 18 h; Potency, µM (series often up to 46.1 µM), actives largely listed as cytotoxic
#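 HepG2 CAGA-GFP cells (1000/well, DMEM with 1% FBS) received compound, then TGF-beta at 500 pg/mL final, and were incubated 18 hours at 37 degrees C. Viability was read by CellTiter-Glo luminescence. Media-only wells were set as complete cell-killing and DMSO as no toxicity.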
# A number is an active result; n = inactive; u = inconclusive; x = no result given; [ ] = another dose, or the depositor's remark. Unless noted, calls follow the shape of the dose curve; as a rule, active = well fitted curve in the direction sought with a large enough effect; inconclusive = small, poorly fitted or top-dose-only effect, or another doubt; inactive = no such curve, though single readings can be large; an effect the other way counts as inactive or inconclusive.
SMILES,DT40 TDP1 CPT,TGFb inhibitor,TDP1 block,DT40 TDP1 no CPT,IL1B secr inh,HepG2 tox
O=c1[nH]cnc2sc3c(c12)CCC3,n,n,n,n,n,n
O=C(Nc1ccc2nc(-c3cccs3)c(-c3cccs3)nc2c1)N1CCOCC1,u,n,n,13µM,-60,n
COc1ccc(C(=O)N(Cc2ccco2)Cc2cccs2)c(OC)c1,u,n,n,u,x,n
Cc1ccc(C)c(N2CCN(C(=O)CS(=O)(=O)c3cccc4nsnc34)CC2)c1,u,n,n,u,x,n
CCC(C)Sc1oc(-c2ccco2)nc1S(=O)(=O)c1ccc(Cl)cc1 (centres undefined),18µM,n,n,u,x,n
C/C(CCc1oc2ccccc2c1-c1ccc(C)o1)=N/O,u,n,n,18µM,n,n
Cc1nnc(C)n1/N=C/c1ccc(O)cc1,n,n,n,n,n,n
CCc1ccc(N(C(=O)c2snc(C(N)=O)c2N)C(C(=O)NCC2CCCO2)c2cccs2)cc1 (centres undefined),u,n,n,21µM,n,n
COc1cc2c(cc1OC)C(c1ccc(C)cc1)NC(=O)C2 (centres undefined),n,n,x,n,-61,n
C/C=C/C=C\C(=O)Nc1cccc(C2=NOC3(C2)C[C@@H](C(N)=O)N(C(=O)c2cc([N+](=O)[O-])cc([N+](=O)[O-])c2C)C3)c1 (some centres undefined),16µM,n,n,u,n,n
CCn1ccc2cc(S(=O)(=O)N3CCC(C(=O)NCc4cccc(C)c4)CC3)ccc21,u,n,n,u,x,n
N#Cc1ccc(-c2ccc(OCC(=O)NCCc3ccccc3)cc2)cc1,u,n,n,11.6µM,n,n
Cc1noc(C)c1COc1ccc(C(=O)NCc2cccs2)cc1,n,n,n,n,-99,n
COc1ccc(NC(=S)N(CCCN2CCOCC2)Cc2cn(C)c3ccccc23)cc1OC,n,n,n,u,n,n
COCCn1c(=NC(=O)c2sc3ccccc3c2Cl)sc2cc(S(N)(=O)=O)ccc21,u,n,n,13µM,n,n
COc1ccc(CCNc2ncnc3sc(C)cc23)cc1OC,0.58µM,n,x,0.26µM,n,n
c1ccc(-c2noc(CN3CCN(C(c4ccccc4)c4ccccc4)CC3)n2)cc1,n,n,n,u,-87.0,n
CCC(CC)c1nnc(NC(=O)[C@@H](NC(=O)c2cccc(C)c2)C(C)C)s1,n,n,n,n,n,n
CCOC(=O)c1c(C)[nH]c(CCC(=O)Nc2cc(Cl)ccc2OC)c1C,18.4µM,u,n,20.6µM,x,n
COc1ccc2cnnc(SCC(=O)Nc3ccccc3)c2c1OC,n,n,n,u,-58.1,n
CN(C)/C=C\C(=C/C(=O)C(F)(F)F)Nc1ccccc1Oc1ccccc1,u,u,n,18µM,-98,n
Cc1cnc(C(=O)OCc2nc3ccccc3o2)cn1,n,n,n,n,n,n
COc1ccc(-n2c(=O)c3ccc(C(=O)NCc4ccc(C)cc4)cc3n(CC(=O)Nc3ccc(F)cc3)c2=O)cc1,n,n,n,n,x,n
COc1cccc(C(=O)Nc2ccccc2OCc2cc(=O)n3cc(C)ccc3n2)c1,n,n,n,u,x,n
Cc1cccc2c1NC(=O)/C2=C\C(=O)c1cccs1,4.6µM,10µM,n,4.6µM,-122,n
SMILES,DT40 TDP1 CPT,TGFb inhibitor,TDP1 block,DT40 TDP1 no CPT,IL1B secr inh,HepG2 tox
COCCNC(=O)c1sc2ncccc2c1-n1c(C)ccc1C,18µM,n,n,u,x,n
NC(=O)c1nsc(C(=O)N(c2ccccc2)C(C(=O)NCc2ccc(F)cc2)c2ccco2)c1N (centres undefined),u,n,n,u,n,n
COc1ccc(N2CCN(CCCNC(=O)C3COc4ccccc4C3)CC2)cc1 (centres undefined),11.6µM,n,n,16.4µM,x,n
CCN(CC)CCNC(=O)c1ccc(NC(=O)COc2ccc3c(c2)CCC3)cc1,u,n,n,u,n,n
Cc1cc(=O)[nH]c2ccc(S(=O)(=O)NC3CCCCC3)cc12,u,n,x,n,n,n
CCN(Cc1ccccc1)S(=O)(=O)c1cc(C(=O)c2c(N)n(C)c(=O)n(C)c2=O)ccc1OC,u,n,n,29.1µM,n,n
O=C(c1ccccc1Cl)N1c2ncnn2C2(CCCCC2)[C@@H]2CCCC[C@@H]21,n,n,n,u,x,n
COC(=O)c1ccccc1NC(=O)c1ccc2c(c1)CCN2S(C)(=O)=O,u,n,n,n,x,n
COc1ccc(Cl)cc1NC(=O)Cn1nc(C(F)(F)F)c2c1CCCC2,u,12.6µM,n,u,x,n
CCc1nc2ccc(C(=O)NCCc3ccc(OC)cc3)cc2nc1CC,u,n,n,u,n,n
CC1(C)CC(/C=C/c2ccccc2)=Nc2ccccc2N1,18µM,u,n,21µM,-62,n
CN(C)/C=C1/C=C(c2ccccc2)OC1=O,u,n,n,u,-53,n
O=C(Nc1ccccc1N1CCOCC1)c1ccc2c(c1)OCCO2,n,n,n,n,n,n
Cc1ccc(-n2ncc3c(NCCCN4CCOCC4)ncnc32)cc1C,u,n,n,23.1µM,x,n
O=C(COc1cccc2cccnc12)N/N=C/c1ccc(O)cc1,u,n,n,n,n,n
CCOC(=O)c1c(NC(=O)CCNCc2ccco2)sc2c1CCC2,u,n,n,u,-69,n
COc1cc(C2c3cc4c(cc3C(O[C@@H]3OC5COC(c6cccs6)OC5C(O)C3O)C3COC(=O)C23)OCO4)cc(OC)c1O (some centres undefined),x,x,n,x,x,x
COc1ccc(S(=O)(=O)NNC(=S)NCCc2ccccc2)c(OC)c1,n,n,n,n,n,n
Cc1ccc2cc(CCl)c(Cl)nc2c1,16.4µM,n,n,20.6µM,n,n
O=C1SC(SCc2ccccc2)=N/C1=C\c1ccco1,n,n,n,n,n,n
CCOc1ccc(Cn2c(CNS(=O)(=O)c3cccc(Cl)c3)nc3cccnc32)cc1,u,n,n,u,x,n
CC1(C)CCCN(C(=O)c2coc(=O)c(Br)c2)C1,0.92µM,n,6.3µM,0.82µM,n,n
C=CCN(CC=C)S(=O)(=O)c1ccc(NC(=S)NC(=O)Cc2ccc(OC)cc2)cc1,u,n,n,20.6µM,n,n
